Experimental data published in PubChem BioAssay AID2315 (National Center for Advancing Translational Sciences (NCATS), 2010).
Hit rate of the full screen: of about 290,000 compounds, about 27,000 (9.3%) were called active. Cut-off read from the data, not from the text of the source: active = inhibition mostly above about 28% (no sharp cut-off); inactive = mostly below about 43%. Many of the other results were omitted from the sample, so actives are more common in it than they were.

assay: A qHTS for Small Molecule Inhibitors of Shiga Toxin; conditions: Vero cells, Shiga toxin protein synthesis inhibition reporter; at 38.7 µM, stronger effect = higher value; note: 0% is about no effect

| SMILES | inhibition |
| --- | --- |
| O=C(Nc1cccnc1)c1cc2cc(Br)ccc2oc1=O | 28.7% (inactive) |
| COc1ccc(/C=C2\SC(=S)N(CCC(=O)Nc3ccccn3)C2=O)cc1OC | -13.3% (inactive) |
| O=C(NCCc1ccc(Cl)cc1Cl)c1cc([N+](=O)[O-])c[nH]c1=O | -2.76% (inactive) |
| CCc1nnc(NC(=O)CCCSc2nc3ccccc3[nH]2)s1 | 13.8% (inactive) |
| COc1cc(NC(=O)C2CCN(c3cnccn3)CC2)cc(OC)c1 | -1.63% (inactive) |
| COc1ccccc1CN1CCCC(N2CCN(c3ccc(F)cc3)CC2)C1 (stereo unspecified) | -2.63% (inactive) |
| COCCN1C(=O)C(=O)/C(=C(/O)c2ccc(S(=O)(=O)N3CCOCC3)cc2)C1c1ccc(OC)c(OC)c1 (stereo unspecified) | -8.01% (inactive) |
| COc1ccc(-c2cc(C(=O)N3CCN(c4ccc(F)cc4)CC3)no2)cc1 | 11.7% (inactive) |
| CCc1ccc(N(C(=O)c2csnn2)C(C(=O)NC2CCCCC2)c2cccnc2)cc1 (stereo unspecified) | 2.03% (inactive) |
| COc1ccc(CNC(=O)C(NS(=O)(=O)c2cccc3nsnc23)C(C)C)cc1 (stereo unspecified) | -7.36% (inactive) |
| Nc1nc(Nc2ccccc2F)nc(NC2CCCCC2)c1[N+](=O)[O-] | 2.97% (inactive) |
| O=C1/C(=C/c2cccs2)CCc2ccccc21 | 85.4% (active) |
| CCCc1cc(-c2n[nH]c(=S)n2CC)c2ccccc2n1 | -6.2% (inactive) |
| Cc1ccc(SC(=O)COc2ccc(C)c(C)c2)cc1 | -26.3% (inactive) |
| COc1ccc(CN2CCCC(N3CCc4ccccc4C3)C2)c(O)c1 (stereo unspecified) | -7.05% (inactive) |
| Cc1ccc(NC(=O)c2cccnc2C(=O)Nc2ccc(C)cc2)cc1 | 20.9% (inactive) |
| O=C(Nc1ccc2c(c1)CCC2)c1cccc(S(=O)(=O)N2CCN(c3ccc(F)cc3)CC2)c1 | 86.5% (active) |
| CC(=O)N1CCN(CC(=O)Nc2ccc(C)c(F)c2)CC1 | -1.77% (inactive) |
| Cc1nc2ccccc2c(-c2ccccc2)c1C(=O)c1ccccc1 | -2.44% (inactive) |
| O=C(Nc1ccc(S(=O)(=O)N2CCCC2)cc1Cl)C1=COCCO1 | -24.5% (inactive) |
| Cc1ccc(C(=O)NNC(=O)c2cc3cc4ccccc4nc3s2)cc1 | -14.9% (inactive) |
| Cc1ccc(NC(=O)c2sc3nc(N)c(C#N)cc3c2N)cc1 | 63.4% (active) |
| CSCc1cc(N(C)C)nc(SCc2ccc(Cl)cc2Cl)n1 | -20.3% (inactive) |
| O=C(c1ccc2c(c1)N(Cc1ccc(F)cc1)C(=O)c1ccccc1S2(=O)=O)N1CCN(c2ccccn2)CC1 | -2.78% (inactive) |
| COc1cccc(Oc2ccc(N)cc2)c1 | 33.2% (active) |
| N#Cc1ccc(C2N=C(c3ccccc3)NO2)cc1 (stereo unspecified) | 89.5% (active) |

| SMILES | inhibition |
| --- | --- |
| COCCCNC(=O)CNC(=O)c1nn(-c2ccc(OC)cc2)c(=O)c2ccccc12 | -3.74% (inactive) |
| COc1ccc(CC(=O)Nc2nc(-c3ccc(F)c(F)c3)cs2)cc1OC | -2.51% (inactive) |
| CCN(CC)CCCNC(=O)CCn1nc(-c2ccc(Cl)cc2)ccc1=O | -2.08% (inactive) |
| Cc1ccc(SCc2c(C(=O)N/N=C/c3cccnc3)nnn2-c2nonc2N)cc1 | -5.04% (inactive) |
| O=C(Nc1ccccc1F)c1ccc(Cn2cc(Br)cn2)cc1 | 71.1% (active) |
| COc1ccccc1N1CCN(C(=O)c2c(-c3c(Cl)cccc3Cl)noc2C)CC1 | -7.02% (inactive) |
| CNC(=S)N1N=C(c2ccccc2)CC1c1ccc(Br)cc1 (stereo unspecified) | 34.3% (active) |
| COc1ccccc1OCC(=O)O/N=C(\N)c1ccccn1 | 55.8% (active) |
| C(=N/N1CCN(c2ccccc2)CC1)/c1cccs1 | 94.4% (active) |
| Cc1nc(CNS(=O)(=O)c2cccnc2)cs1 | -1.16% (inactive) |
| CCOC(=O)c1cc(=O)c2ccc(OCc3ccccc3)cc2o1 | -1.81% (inactive) |
| CCC(=O)NCCc1nc2ccccc2n1CC | -5.67% (inactive) |
| NS(=O)(=O)c1cccnc1Nc1cccc(Cl)c1 | 15.1% (inactive) |
| CCc1ccc(N2CC(C(=O)N3CCCCCC3)CC2=O)cc1 (stereo unspecified) | 16% (inactive) |
| CCOC(=O)c1cc(Sc2ccccc2N)cc(C(=O)OCC)n1 | -2.59% (inactive) |
| Nc1ccc(C(=O)Nc2ccccc2N)cc1 | 46.6% (inactive) |
| CCOc1ccc(N(CC(=O)NCCOc2ccccc2OC)S(=O)(=O)c2ccccc2)cc1 | 21.1% (inactive) |
| Cc1ccnc(NC(=O)c2ccco2)n1 | 24.9% (inactive) |
| NS(=O)(=O)c1ccc(NC(=O)COC(=O)c2cc3ccccc3oc2=O)cc1 | 16.5% (inactive) |
| CC(C)c1ccc(Nc2ncccc2C#N)cc1 | 52.3% (active) |
| CC(C)(C)c1cc[n+](-c2[nH]c(=O)sc2/C=N/N=C(\[O-])c2ccccc2)cc1 | 25.8% (inactive) |
| CCCN1C2=C(C(=O)CCC2)C(c2ccc(O)c(Br)c2)C2=C1CCCC2=O | 6.12% (inactive) |
| COc1ccc(CCNC(=O)NS(=O)(=O)c2ccc(C)cc2)cc1OC | 4.27% (inactive) |
| Cc1ccccc1OCC(=O)N(Cc1cccc(F)c1)C1CCS(=O)(=O)C1 (stereo unspecified) | 10.7% (inactive) |
| CCOC(=O)C1CCN(C(=O)COc2cc(C)c(Br)c(C)c2)CC1 | 2.84% (inactive) |
